These results are taken from PubChem BioAssay (Tox21).

Experiment [1] in a line: qHTS assay to identify small molecule agonists of the sonic hedgehog signaling (Shh) pathway (AID 1259368).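 Further: NIH/3T3-derived 3T3Gli1-Luc cells carrying a stable Gli1-driven firefly luciferase reporter; series mostly up to about 92 µM; nearly all actives have a fitted effect of over 15% in size.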 In a few lines:
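Quantitative high-throughput format using a Gli1-driven firefly luciferase reporter line derived from NIH/3T3 cells. After a 24 hr compound treatment at 37 C and 5% CO2, luminescence reported Gli1 response element activity.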
Background: qHTS replaces the single test concentration by a dilution series.

Experiment [2] can be described thus: qHTS assay to identify small molecule antagonists of the sonic hedgehog signaling (Shh) pathway (AID 1259369). Further: nearly all actives have a fitted effect of over 45% in size. Further: potency means the concentration at half of the fitted maximal effect. The gist of the method: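 Stable Gli1-Luc reporter NIH/3T3 clone; quantitative HTS in stimulated mode with conditioned medium. Luminescence measured after 24hr compound treatment at 37 C.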
The target of experiment [3] is Estrogen receptor beta (Homo sapiens) (UniProt Q92731). In words: qHTS assay to identify small molecule agonists of the estrogen receptor beta (ER-beta) signaling pathway (AID 1259377; active means well fitted activation curve with a large enough effect in the signal ratio in the repeat runs, not every such curve was filed as active; the % refers to the signal ratio). The gist of the method:
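HEK293T ER-beta-UAS-bla; 2% charcoal-stripped FBS; cells pre-incubated 6 hr, compound 16 hr, 37C/5% CO2; LiveBLAzer B/G FRET substrate 2 h RT; fluorescence intensity read.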

The target is the same in experiment [4]. In words: qHTS assay to identify small molecule antagonists of the estrogen receptor beta (ER-beta) signaling pathway (AID 1259378; active means well fitted inhibition curve with a large enough effect in the signal ratio in the repeat runs, not every such curve was filed as active; the % refers to the signal ratio). The gist of the method: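 ER-beta-UAS-bla HEK293T cells in 2% charcoal-stripped FBS medium treated with compound plus 1nM final 17-beta-estradiol for 16 hr at 37C. Beta-lactamase reporter read by FRET substrate fluorescence after 2 hours at room temperature.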

Experiment [5] is described as follows: qHTS assay to identify small molecule agonists of the androgen receptor (AR) signaling pathway in the presence of an antagonist - cell viability counter screen (AID 1259379; active means well fitted curve in the direction sought with a large enough effect in the repeat runs; an effect the other way counts as inactive or inconclusive;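 further: MDA-kb2 human breast cancer cells carrying an MMTV luciferase reporter; series mostly up to about 92 µM; nearly all actives have a fitted effect of over 25% in size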). In a few lines:
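Nilutamide-containing (3.0uM final) MDA-kb2 cultures, 3,000 cells/well, were treated with compounds across 15 concentrations. After 16 hr at 37C with no CO2, cell viability was determined by CellTiter-Fluor fluorescence in the luciferase assay wells.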

A short description of experiment [6]: qHTS assay to identify small molecule agonists of the estrogen receptor beta (ER-beta) signaling pathway - cell viability counter screen (AID 1259380; active means well fitted curve in the direction sought with a large enough effect in the repeat runs; an effect the other way counts as inactive or inconclusive; further: nearly all actives have a fitted effect of over 30% in size). The gist of the method: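 Steps: plate ER-beta-UAS-bla HEK293T cells, rest 6 hr; add compounds in DMSO; incubate 16 hr at 37C, 5% CO2; add FRET substrate 2 hr; add CellTiter-Glo, wait 30 min at room temperature; read luminescence.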

Experiment [7] is described as follows: qHTS assay to identify small molecule antagonists of the estrogen receptor beta (ER-beta) signaling pathway - cell viability counter screen (AID 1259382; active means well fitted curve in the direction sought with a large enough effect in the repeat runs; an effect the other way counts as inactive or inconclusive; further: series mostly up to about 92 µM; nearly all actives have a fitted effect of over 55% in size). The gist of the method:
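Viability is scored by CellTiter-Glo luminescence (30 min, room temperature) in ER-beta-UAS-bla HEK293T wells already read for reporter fluorescence. Compound exposure lasts 16 hr at 37C alongside 1nM 17-beta-estradiol in charcoal-stripped serum medium.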

Experiment [8] in a line: qHTS assay to identify small molecule agonists or antagonists of the thyroid stimulating hormone receptor (TSHR) signaling pathway - wild type cell line counter screen (AID 1259384). In a few lines:
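Wild-type Hek293 cells, 800/well, 18 h at 37C, then compound with Ro20-1724 for 30 min RT. cAMP by HTRF (cAMP-d2/anti-cAMP cryptate), 1 h RT, fluorescence read. 15 concentrations, triplicates.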

Experiment [9] addresses Androgen receptor (Homo sapiens) (UniProt P10275). The experiment can be described thus: qHTS assay to identify small molecule agonists of the androgen receptor (AR) signaling pathway in the presence of an antagonist (AID 1259381). Further: nearly all actives have a fitted effect of over 15% in size. In a few lines: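 Reporter-gene luminescence from MDA-kb2 cells exposed 16hr at 37C (0% CO2) to 15-point compound titrations with 3.0uM final nilutamide as AR antagonist.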

Experiment [10] deals with Estrogen receptor (Homo sapiens) (UniProt P03372). The experiment can be described thus: qHTS assay to identify small molecule agonists of the estrogen receptor alpha (ER-alpha) signaling pathway in the presence of an antagonist (AID 1259383). Further: top concentration of the series differs between compounds; nearly all actives have a fitted effect of over 15% in size. The gist of the method: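 Readout was ERE-driven luciferase luminescence in VM7Luc4E2 cells, which express full-length ER-alpha endogenously. Compounds were tested at 15 concentrations for 22hr alongside 10.0nM ICI-182,780 (final concentration).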

Molecules are shown by their SMILES. Where “and” joins values, the source holds several entries; their conditions need not be identical. Identical values can stand only once. Inconclusive results are not listed. Calls of active or inactive are those of the source. Unless noted, the call rests on the fitted dose curve.

Estrogen receptor beta (Homo sapiens), sequence (Q92731 whole entry, looked up): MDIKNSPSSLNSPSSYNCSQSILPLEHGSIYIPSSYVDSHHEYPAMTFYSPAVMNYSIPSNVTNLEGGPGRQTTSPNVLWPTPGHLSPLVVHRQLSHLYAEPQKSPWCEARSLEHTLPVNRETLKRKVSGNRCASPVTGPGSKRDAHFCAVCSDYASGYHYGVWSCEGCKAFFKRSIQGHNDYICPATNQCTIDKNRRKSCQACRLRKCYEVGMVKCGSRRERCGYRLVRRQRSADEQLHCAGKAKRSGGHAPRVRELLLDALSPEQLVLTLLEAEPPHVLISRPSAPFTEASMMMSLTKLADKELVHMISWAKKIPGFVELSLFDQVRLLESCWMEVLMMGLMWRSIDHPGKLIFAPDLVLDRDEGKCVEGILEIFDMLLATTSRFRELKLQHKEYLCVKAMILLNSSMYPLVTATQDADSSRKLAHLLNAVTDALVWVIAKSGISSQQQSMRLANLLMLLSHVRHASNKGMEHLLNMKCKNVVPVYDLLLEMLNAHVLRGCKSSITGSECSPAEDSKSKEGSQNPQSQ
Estrogen receptor (Homo sapiens), sequence (P03372 whole entry, looked up): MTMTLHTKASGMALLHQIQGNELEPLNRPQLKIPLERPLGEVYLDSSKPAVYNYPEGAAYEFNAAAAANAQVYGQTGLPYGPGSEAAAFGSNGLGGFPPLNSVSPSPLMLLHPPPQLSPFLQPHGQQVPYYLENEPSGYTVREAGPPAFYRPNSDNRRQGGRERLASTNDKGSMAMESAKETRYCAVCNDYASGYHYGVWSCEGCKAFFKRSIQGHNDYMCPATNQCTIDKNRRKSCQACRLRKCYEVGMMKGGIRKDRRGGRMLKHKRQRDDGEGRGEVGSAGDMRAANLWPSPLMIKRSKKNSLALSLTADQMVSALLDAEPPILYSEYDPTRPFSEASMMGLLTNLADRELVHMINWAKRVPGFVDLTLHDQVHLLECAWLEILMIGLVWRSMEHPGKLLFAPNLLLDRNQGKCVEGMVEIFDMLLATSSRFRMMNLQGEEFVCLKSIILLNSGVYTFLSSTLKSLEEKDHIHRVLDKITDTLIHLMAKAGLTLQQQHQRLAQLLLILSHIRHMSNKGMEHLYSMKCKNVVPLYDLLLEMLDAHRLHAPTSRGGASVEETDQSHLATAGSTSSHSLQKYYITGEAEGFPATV
Androgen receptor (Homo sapiens), sequence (P10275 whole entry, looked up): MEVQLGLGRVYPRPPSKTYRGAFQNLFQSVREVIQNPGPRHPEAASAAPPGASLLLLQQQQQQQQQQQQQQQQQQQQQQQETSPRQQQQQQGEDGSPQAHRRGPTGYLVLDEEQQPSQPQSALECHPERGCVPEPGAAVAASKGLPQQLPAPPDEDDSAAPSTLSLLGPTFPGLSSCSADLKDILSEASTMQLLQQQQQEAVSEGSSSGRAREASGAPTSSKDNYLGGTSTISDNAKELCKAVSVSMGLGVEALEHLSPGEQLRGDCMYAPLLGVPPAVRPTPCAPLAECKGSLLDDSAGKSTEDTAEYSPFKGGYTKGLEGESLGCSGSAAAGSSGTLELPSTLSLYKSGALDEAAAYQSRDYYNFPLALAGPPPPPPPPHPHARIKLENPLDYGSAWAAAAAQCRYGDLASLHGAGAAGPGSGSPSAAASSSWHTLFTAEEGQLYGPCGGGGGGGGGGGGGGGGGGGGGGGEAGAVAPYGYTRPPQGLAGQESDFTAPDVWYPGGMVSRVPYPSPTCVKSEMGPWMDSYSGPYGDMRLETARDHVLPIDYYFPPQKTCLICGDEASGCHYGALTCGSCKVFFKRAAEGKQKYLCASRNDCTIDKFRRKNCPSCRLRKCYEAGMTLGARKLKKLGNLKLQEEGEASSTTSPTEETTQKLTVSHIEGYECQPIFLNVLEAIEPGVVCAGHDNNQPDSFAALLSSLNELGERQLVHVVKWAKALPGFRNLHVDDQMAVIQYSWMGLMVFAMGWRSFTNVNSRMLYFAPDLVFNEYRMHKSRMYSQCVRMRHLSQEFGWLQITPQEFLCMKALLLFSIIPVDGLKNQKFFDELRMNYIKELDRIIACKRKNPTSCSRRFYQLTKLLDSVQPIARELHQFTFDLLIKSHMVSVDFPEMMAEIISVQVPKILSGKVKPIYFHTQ

Regarding `O=c1[nH]c(=O)n([C@H]2C[C@H](O)[C@@H](CO)O2)cc1I`, the compound was classed as inactive in experiment [1], in [3], in experiment [4] and in experiment [8]. The Potency entry in experiment [2], in experiment [5], in [6] and in [7] was “inactive” each time.
On to `Cc1cnc(NS(=O)(=O)c2ccc(N)cc2)nc1`, for which the compound was classed as inactive in [1], in [3], in [4] and in [8]. The Potency result in [2], in experiment [5], in experiment [9], in experiment [7] and in [10] was “inactive” throughout.
For the compound `CCC=O`, the result in experiment [1], in experiment [3], in [4] and in [8] was inactive. The Potency result in experiment [2], in experiment [5], in experiment [6] and in [7] was “inactive” each time.
For `CCOC(=O)c1cccc(N)c1`, the compound was called inactive in experiment [1], in experiment [3], in experiment [4] and in experiment [8]. The Potency entry in experiment [2], in experiment [5], in [6] and in [10] was “inactive” each time.
As for `CCOC(=O)C(=O)OCC`, the result in experiment [1], in [3], in experiment [4] and in experiment [8] was inactive. For the same compound, the Potency entry in experiment [2], in experiment [5], in experiment [6] and in [10] was “inactive” throughout.
For the compound `O=C(CCCN1CCN(c2ccccn2)CC1)c1ccc(F)cc1`, the compound was called inactive in experiment [1], in experiment [3], in experiment [4] and in experiment [8]. The Potency entry in [2], in experiment [5] and in [7] was “inactive” throughout.
In the case of `NC(=O)c1cn(Cc2c(F)cccc2F)nn1`, the call in experiment [1], in [3], in experiment [4] and in [8] was inactive. Further, the Potency entry in [2], in experiment [5], in [6] and in experiment [7] was “inactive” each time.
Take `c1cnc(N2CCN(Cc3ccc4c(c3)OCO4)CC2)nc1`: the compound was classed as inactive in experiment [1], in [3], in experiment [4] and in experiment [8]. The Potency entry in experiment [2], in experiment [5], in experiment [7] and in [10] was “inactive” throughout.
Turning to `CC(=O)OCC(=O)[C@@]1(O)CCC2C3CCC4=CC(=O)CC[C@]4(C)C3[C@@H](O)C[C@@]21C` (stereo partly specified), the compound was called inactive in experiment [1], in [3], in experiment [4] and in experiment [8]. The Potency result in [2], in experiment [5], in [6] and in experiment [7] was “inactive” throughout.
Take `N=C(N)c1ccccc1`: the compound was classed as inactive in [1], in experiment [3], in experiment [4] and in experiment [8]. In addition, the Potency result in experiment [2], in experiment [5] and in experiment [6] was “inactive” each time.
`COC(C)(C)CCCC(C)CC=O` (stereo unspecified): the compound was classed as inactive in experiment [1], in experiment [3], in experiment [4] and in experiment [8]. In addition, the Potency result in experiment [2], in experiment [5], in experiment [6] and in experiment [7] was “inactive” in each case.
On to `Nc1nc2c(ncn2COC(CO)CO)c(=O)[nH]1`, for which the outcome in [1], in [3], in [4] and in experiment [8] was inactive. Also, the Potency entry in experiment [2], in [5], in experiment [6] and in experiment [10] was “inactive” throughout.
`OC1CCCCC1c1ccccc1` (stereo unspecified): the compound was called inactive in experiment [1], in [3], in [4] and in experiment [8]. Also, the Potency entry in experiment [2], in [5], in experiment [9], in [7] and in experiment [10] was “inactive” in each case.
As to `CCC(=O)OC(C)c1ccccc1` (stereo unspecified), the outcome in experiment [1], in experiment [3], in [4] and in [8] was inactive. For the same compound, the Potency result in [2], in [5], in [7] and in experiment [10] was “inactive” throughout.
On to `CC(C)(CC(=O)O)C(=O)O`, for which the outcome in [1], in experiment [3], in experiment [4] and in experiment [8] was inactive. Further, the Potency entry in experiment [2], in experiment [5], in [9], in [7] and in [10] was “inactive” throughout.
With `C[C@H]1C[C@@H](O)CC(C)(C)C1`, the outcome in experiment [1], in experiment [3], in experiment [4] and in [8] was inactive. Also, the Potency entry in experiment [2], in experiment [5], in [6] and in experiment [7] was “inactive” throughout.
Take `CCCCCCCCCCCCN(CCCCCCCCCCCC)CCCCCCCCCCCC`: the compound was classed as inactive in [1] and in experiment [8]. The Potency result in [2], in experiment [5], in [6] and in experiment [7] was “inactive” throughout.
As for `N#Cc1ccc(C2CCCc3cncn32)cc1` (stereo unspecified), the compound was classed as inactive in [1] and in [8]. Besides, the Potency entry in [2], in [5], in experiment [6], in experiment [7] and in [10] was “inactive” each time.
For the compound `CC(C)(C)NCCNC(C)(C)C`, the compound was called inactive in experiment [1] and in [8]. For the same compound, the Potency entry in [2], in experiment [5], in experiment [6], in experiment [7] and in [10] was “inactive” in each case.
Take `CCN(CC)CCOCCOC(=O)C1(c2ccccc2)CCCC1`: the call in experiment [1] and in experiment [8] was inactive. Further, the Potency result in [2], in [5], in [6], in [7] and in experiment [10] was “inactive” throughout.
In the case of `CN(C)CCCSc1ccccc1NC(=O)/C=C/c1ccccc1`, the outcome in experiment [1] and in [8] was inactive. In addition, the Potency entry in experiment [2], in experiment [5], in experiment [6], in experiment [7] and in experiment [10] was “inactive” each time.
Take `CC1(C)C(O)C(C)(C)C1O` (stereo unspecified): the call in experiment [1] and in experiment [8] was inactive. Further, the Potency entry in experiment [2], in experiment [5], in experiment [6], in experiment [9] and in experiment [10] was “inactive” throughout.
As for `CN1CCCC1`, the result in experiment [1] and in experiment [8] was inactive. The Potency entry in experiment [2], in [5], in experiment [6], in experiment [7] and in experiment [10] was “inactive” each time.
On to `CN(C)CCCNCCCN(C)C`, for which the call in experiment [1] and in experiment [8] was inactive. Moreover, the Potency entry in experiment [2], in experiment [5], in experiment [6], in [7] and in experiment [10] was “inactive” throughout.
For `CCCCCSCCCCC`, the call in experiment [1] and in [8] was inactive. Also, the Potency entry in experiment [2], in [5], in experiment [6], in [7] and in experiment [10] was “inactive” throughout.
In the case of `CC(C)(C)c1ccc(O)c(O)c1`, the compound was called inactive in experiment [1] and in [8]. Moreover, in experiment [2], the Potency was 15.9 µM (active) and 6.86 µM (active). Further, the Potency result in experiment [5], in experiment [6] and in experiment [7] was “inactive” in each case.
As to `O=C1CCCN1C1CCCCC1`, the compound was called inactive in experiment [1] and in experiment [8]. Further, the Potency result in experiment [2], in [5], in experiment [6], in experiment [7] and in [10] was “inactive” throughout.
As for `CN(C(=O)c1c(O)c2ccccc2n(C)c1=O)c1ccccc1`, the call in experiment [1] was inactive. For the same compound, the Potency result in [2], in experiment [5], in experiment [6] and in experiment [7] was “inactive” in each case.
For `O=C1OC(=O)C2CCCCC12` (stereo unspecified), the call in experiment [1] was inactive. For the same compound, the Potency result in [2], in [5], in [6], in experiment [7] and in [10] was “inactive” each time.
Regarding `COC(=O)CCSCCC(=O)OC`, the call in experiment [1] and in experiment [8] was inactive. The Potency entry in experiment [2], in experiment [5], in experiment [6] and in [7] was “inactive” throughout.
For the compound `CC(=O)Nc1c(I)cc(I)c(C(=O)O)c1I`, in experiment [1], the outcome was inactive. The Potency entry in experiment [2], in experiment [5], in [6] and in experiment [10] was “inactive” throughout.
